Measurements: PubChem BioAssay (NCI)
About 79,000 compounds went through this panel and 15% of them were active in at least one assay; those are over-represented in the sample as a whole. Activity calls are given as the source filed them. No stated cut-off is given here; in the data, active means growth inhibition above about 70%; inactive means the rest.

Assays:
[1] = NCI Yeast Anticancer Drug Screen. Data for the rad52 strain (AID 147);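 further: 0% = growth of vehicle-treated control cultures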; details: S. cerevisiae rad52 mutant growth inhibition, hits give high values
How it was run: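 Growth of repair-deficient yeast cells was compared between compound-treated and vehicle-treated cultures to give percent inhibition.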

[2] = NCI Yeast Anticancer Drug Screen. Data for the wt1 strain (AID 149);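 further: 0% = growth of vehicle-treated wt1 cultures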; details: S. cerevisiae wt1 strain (SPY 50644) growth inhibition, hits give high values
How it was run: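 Each compound is tested on wt1 yeast and the loss of growth versus vehicle gives the inhibition value.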

[3] = NCI Yeast Anticancer Drug Screen. Data for the mec2-1 strain (AID 157); details: S. cerevisiae mec2-1 strain, hits give high values
How it was run: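 Compounds were applied to mec2-1 yeast cells. Their growth was then compared with that of vehicle-treated cultures to give growth inhibition.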

[4] = NCI Yeast Anticancer Drug Screen. Data for the rad14 strain (AID 159);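 further: 0% = growth of vehicle-treated control cultures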; details: S. cerevisiae rad14 strain growth inhibition, hits give high values
How it was run: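 Inhibition of growth is reported for a repair-deficient yeast mutant following compound treatment, calculated relative to cultures that received vehicle.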

[5] = NCI Yeast Anticancer Drug Screen. Data for the sgs1 mgt1 strain (AID 161);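 further: 0% = growth of cultures given vehicle only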; details: S. cerevisiae sgs1 mgt1 strain, hits give high values
How it was run: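 Yeast cells carrying a defined DNA-repair defect were exposed to test compounds. Growth inhibition was measured relative to vehicle-treated controls.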

[6] = NCI Yeast Anticancer Drug Screen. Data for the CLN2oe strain (AID 163);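 further: 0% = growth of vehicle-only control cultures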; details: S. cerevisiae CLN2oe strain, hits give high values
How it was run: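 Cells of an engineered yeast line with disturbed cell-cycle regulation are treated with compound. Inhibition of growth is then calculated relative to the vehicle-treated reference.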

[7] = NCI Yeast Anticancer Drug Screen. Data for the cln2 rad14 strain (AID 165);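 further: 0% = growth equal to vehicle treated cultures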; details: S. cerevisiae cln2 rad14 strain, hits give high values
How it was run: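 Strain: cln2 rad14 yeast, altered in cell cycle control and DNA damage repair. Read-out: growth inhibition vs vehicle.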

[8] = NCI Yeast Anticancer Drug Screen. Data for the bub3 strain (AID 167); details: S. cerevisiae bub3 mutant strain, hits give high values
How it was run: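 Mutant yeast screening strain plus compound; vehicle-treated cultures serve as the 0% inhibition reference.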

[9] = NCI Yeast Anticancer Drug Screen. Data for the wt2 strain (AID 169); details: S. cerevisiae wt2 strain growth inhibition, hits give high values
How it was run: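 Growth of compound-treated yeast is measured and expressed as inhibition relative to vehicle-only controls.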

[10] = NCI Yeast Anticancer Drug Screen. Data for the mlh1 strain (AID 171);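 further: 0% = growth of vehicle-treated control cultures of the same strain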; details: S. cerevisiae mlh1 strain growth inhibition, hits give high values
How it was run: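 Test agents were incubated with yeast bearing a defined DNA damage repair or cell cycle control alteration; values are growth inhibition normalised to vehicle-treated cultures.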

[11] = NCI Yeast Anticancer Drug Screen. Data for the sgs1 strain (AID 173);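 further: 0% = growth of vehicle-only control cultures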; details: S. cerevisiae sgs1 mutant, hits give high values
How it was run: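 Strain with an altered DNA repair or cell cycle pathway exposed to compound. Growth then measured. Value = inhibition versus vehicle control.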

[12] = NCI Yeast Anticancer Drug Screen. Data for the mlh1 rad18 strain (AID 175); details: S. cerevisiae mlh1 rad18 strain growth inhibition, hits give high values
How it was run: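 A repair-deficient yeast strain is exposed to test compound, and growth is scored relative to vehicle-treated controls.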

[13] = NCI Yeast Anticancer Drug Screen. Data for the mgt1 strain (AID 153); details: S. cerevisiae mgt1 mutant growth inhibition, hits give high values
How it was run: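 Compounds were applied to mgt1 mutant yeast, and growth was then compared against vehicle-treated control cultures to give percent inhibition.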

[14] = NCI Yeast Anticancer Drug Screen. Data for the rad50 strain (AID 155);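 further: 0% = growth of vehicle-only cultures of the same strain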; details: S. cerevisiae rad50 strain growth inhibition, hits give high values
How it was run: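 Vehicle-treated cultures provide the reference for the growth inhibition reported for compound-exposed, repair-deficient yeast.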

[15] = NCI Yeast Anticancer Drug Screen. Data for the rad18 strain (AID 177); details: S. cerevisiae rad18 mutant growth inhibition, hits give high values
How it was run: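 DNA-repair-defective yeast; compound treatment; growth inhibition scored against vehicle.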

[16] = at 5.0 µM (retest, dose inferred, filed as 0.5)
[17] = at 50.0 µM (retest, dose inferred, filed as 5.0)

Measured: growth inhibition

Cc1cc(Cl)ccc1NC(=O)/C(Cl)=C1/Sc2ccccc2NC1=O
active: [5]; [17] 91% | [8]; [17] 91% | [12]; [17] 80%
inactive: [1]; at 1.2 µM -3% | [1]; at 3.7 µM -3% | [1]; at 11.0 µM -2% | [1]; at 33.0 µM 0% | [1]; at 100.0 µM 27% | [2]; at 1.2 µM -1% | [2]; at 3.7 µM -3% | [2]; at 11.0 µM -4% | [2]; at 33.0 µM -41% | [2]; at 100.0 µM 3% | [3]; at 1.2 µM -1% | [3]; at 3.7 µM -5% | [3]; [16] 24% | [3]; at 11.0 µM -6% | [3]; at 33.0 µM -5% | [3]; [17] 62% | [3]; at 50.0 µM 56.9% | [3]; at 100.0 µM 16% | [4]; at 1.2 µM 1% | [4]; at 3.7 µM 4% | [4]; at 11.0 µM 5% | [4]; at 33.0 µM 4% | [4]; at 100.0 µM 2% | [5]; [16] 36% | [5]; at 50.0 µM 68.5% | [6]; at 1.2 µM -8% | [6]; at 3.7 µM -1% | [6]; at 11.0 µM -6% | [6]; at 33.0 µM -7% | [6]; at 100.0 µM -14% | [7]; [16] 23% | [7]; [17] 57% | [7]; at 50.0 µM -5.3% | [8]; at 1.2 µM -2% | [8]; at 3.7 µM -2% | [8]; [16] 35% | [8]; at 11.0 µM -3% | [8]; at 33.0 µM -4% | [8]; at 50.0 µM 20.2% | [8]; at 100.0 µM 7% | [9]; at 1.2 µM -2% | [9]; at 3.7 µM 7% | [9]; at 11.0 µM -2% | [9]; at 33.0 µM -2% | [9]; at 100.0 µM 2% | [10]; at 1.2 µM -1% | [10]; at 3.7 µM -3% | [10]; at 11.0 µM -3% | [10]; at 33.0 µM -5% | [10]; at 100.0 µM 0% | [11]; at 1.2 µM -1% | [11]; at 3.7 µM 2% | [11]; at 11.0 µM 4% | [11]; at 33.0 µM 7% | [11]; at 100.0 µM 31% | [12]; [16] 35% | [12]; at 50.0 µM 69.2%

O=c1[nH]cc(/C=N\Nc2ccccc2)c(=O)[nH]1
active: [7]; at 50.0 µM 73.8% | [8]; at 50.0 µM 82.9% | [12]; [17] 81% | [12]; at 50.0 µM 84.5% | [15]; at 11.0 µM 73% | [15]; at 33.0 µM 88% | [15]; at 100.0 µM 89%
inactive: [1]; at 1.2 µM 1% | [1]; at 3.7 µM 6% | [1]; at 11.0 µM 36% | [1]; at 33.0 µM 56% | [1]; at 100.0 µM 63% | [2]; at 1.2 µM 3% | [2]; at 3.7 µM 6% | [2]; at 11.0 µM 37% | [2]; at 33.0 µM 57% | [2]; at 100.0 µM 49% | [13]; at 1.2 µM 3% | [13]; at 3.7 µM -2% | [13]; at 11.0 µM 21% | [13]; at 33.0 µM 31% | [13]; at 100.0 µM 46% | [14]; at 1.2 µM 3% | [14]; at 3.7 µM 17% | [14]; [16] -11% | [14]; at 11.0 µM 31% | [14]; at 33.0 µM 49% | [14]; [17] 40% | [14]; at 50.0 µM 61.9% | [14]; at 100.0 µM 60% | [3]; at 1.2 µM 0% | [3]; at 3.7 µM -2% | [3]; [16] -3% | [3]; at 11.0 µM 27% | [3]; at 33.0 µM 31% | [3]; [17] 15% | [3]; at 50.0 µM 52.4% | [3]; at 100.0 µM 21% | [5]; [16] -1% | [5]; [17] 67% | [5]; at 50.0 µM 60.9% | [6]; at 1.2 µM -3% | [6]; at 3.7 µM 6% | [6]; at 11.0 µM 32% | [6]; at 33.0 µM 43% | [6]; at 100.0 µM 48% | [7]; [16] -29% | [7]; [17] 29% | [8]; at 1.2 µM 9% | [8]; at 3.7 µM 1% | [8]; [16] 7% | [8]; at 11.0 µM 27% | [8]; at 33.0 µM 39% | [8]; [17] 50% | [8]; at 100.0 µM 40% | [9]; at 1.2 µM 0% | [9]; at 3.7 µM 8% | [9]; at 11.0 µM 51% | [9]; at 33.0 µM 57% | [9]; at 100.0 µM 55% | [10]; at 1.2 µM -3% | [10]; at 3.7 µM 5% | [10]; at 11.0 µM 17% | [10]; at 33.0 µM 28% | [10]; at 100.0 µM 39% | [11]; at 1.2 µM 3% | [11]; at 3.7 µM 8% | [11]; at 11.0 µM 41% | [11]; at 33.0 µM 62% | [11]; at 100.0 µM 66% | [12]; [16] -3% | [15]; at 1.2 µM 5% | [15]; at 3.7 µM 28%

O=C(N/N=C\c1c(Cl)cccc1Cl)N/N=C/c1c(Cl)cccc1Cl
inactive: [1]; at 1.2 µM 14% | [1]; at 3.7 µM 14% | [1]; at 11.0 µM 23% | [1]; at 33.0 µM 22% | [1]; at 100.0 µM 25% | [2]; at 1.2 µM -2% | [2]; at 3.7 µM 8% | [2]; at 11.0 µM 4% | [2]; at 33.0 µM 17% | [2]; at 100.0 µM 29% | [14]; at 1.2 µM 14% | [14]; at 3.7 µM 12% | [14]; [16] 30% | [14]; at 11.0 µM 21% | [14]; at 33.0 µM 14% | [14]; at 50.0 µM -7.7% | [14]; at 100.0 µM 5% | [3]; at 1.2 µM 21% | [3]; at 3.7 µM 25% | [3]; [16] 35% | [3]; at 11.0 µM 12% | [3]; at 33.0 µM 0% | [3]; at 50.0 µM -13.8% | [3]; at 100.0 µM 3% | [4]; at 1.2 µM -4% | [4]; at 3.7 µM -21% | [4]; at 11.0 µM 8% | [4]; at 33.0 µM -7% | [4]; at 100.0 µM -12% | [5]; [16] -13% | [5]; [17] 29% | [5]; at 50.0 µM 9.15% | [6]; at 1.2 µM -8% | [6]; at 3.7 µM -12% | [6]; at 11.0 µM -21% | [6]; at 33.0 µM -8% | [6]; at 100.0 µM -10% | [7]; [16] 49% | [7]; at 50.0 µM 13.7% | [8]; at 1.2 µM 6% | [8]; at 3.7 µM 11% | [8]; [16] 36% | [8]; at 11.0 µM -3% | [8]; at 33.0 µM 0% | [8]; [17] 58% | [8]; at 50.0 µM 12.2% | [8]; at 100.0 µM 1% | [9]; at 1.2 µM 11% | [9]; at 3.7 µM 7% | [9]; at 11.0 µM 7% | [9]; at 33.0 µM -3% | [9]; at 100.0 µM 17% | [11]; at 1.2 µM 8% | [11]; at 3.7 µM 1% | [11]; at 11.0 µM 19% | [11]; at 33.0 µM 10% | [11]; at 100.0 µM 5%
active: [14]; [17] 97% | [3]; [17] 98% | [7]; [17] 70%
